This is one part of a sample in which hits are shown more often than they occur.
HT1080 IDH1KD tx = toxicity to HT-1080 IDH1 knockdown cells (counter line); HT-1080 IDH1 knockdown viability, ATP luminescence, 48 h; Potency, µM (top dose mostly 46.1 µM), for the others: at the highest dose activity, negative = toxicity, hits mostly cytotoxic; actives 2% (n = 360,000); AID 686971;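 further: potency means the concentration at half of the fitted maximal effect; 0% = DMSO wells and -100% = cell-free medium wells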
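Viability of IDH1-knockdown HT-1080 fibrosarcoma cells was assessed by CellTiter-Glo after 48 h at 37 °C with titrated compound; concentration-effect curves were classified by fit quality and response size.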
12-LOX inh = inhibitors of human 12S-lipoxygenase ALOX12; P18054; AID 1671190; purified 12hLO, xylenol orange hydroperoxide absorbance; actives 1.1% (n = 580,000); Potency, µM (top dose mostly 108 µM), for the others: at the top dose activity change, negative = inhibition, usual class: inhibitors; further: potency means the concentration at half of the fitted maximal effect
Target sequence (P18054 whole entry, looked up): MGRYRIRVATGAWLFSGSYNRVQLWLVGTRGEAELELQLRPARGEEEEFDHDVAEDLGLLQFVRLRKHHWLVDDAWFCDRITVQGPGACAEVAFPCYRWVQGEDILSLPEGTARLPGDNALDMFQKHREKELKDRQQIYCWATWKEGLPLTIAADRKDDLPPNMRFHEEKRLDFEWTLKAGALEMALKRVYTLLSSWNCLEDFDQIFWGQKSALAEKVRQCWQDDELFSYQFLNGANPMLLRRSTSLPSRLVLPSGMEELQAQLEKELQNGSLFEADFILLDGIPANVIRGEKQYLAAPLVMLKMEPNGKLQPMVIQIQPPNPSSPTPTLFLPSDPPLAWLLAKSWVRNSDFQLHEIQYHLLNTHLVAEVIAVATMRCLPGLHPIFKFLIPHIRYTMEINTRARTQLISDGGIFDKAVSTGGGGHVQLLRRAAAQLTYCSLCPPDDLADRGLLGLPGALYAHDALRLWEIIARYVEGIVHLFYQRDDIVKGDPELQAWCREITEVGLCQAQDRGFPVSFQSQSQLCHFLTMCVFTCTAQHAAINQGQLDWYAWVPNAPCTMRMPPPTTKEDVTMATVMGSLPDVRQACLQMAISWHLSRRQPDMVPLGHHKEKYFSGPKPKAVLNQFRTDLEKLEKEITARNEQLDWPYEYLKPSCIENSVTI
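Purified human 12hLO at 150 nM in 25 mM Hepes, 0.01% Triton X-100, pH 7.0, preincubated 15 min at room temperature with compound. Reaction started with 40 uM arachidonic acid, 30 min at room temperature. Hydroperoxide measured by Fe-xylenol orange, 573/405 nm absorbance ratio.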
TDP1 cell CPT = DT40-hTDP1 cell growth loss with CPT; chicken DT40 Tdp1-/-;hTDP1 cells + 20 nM CPT, ATP luminescence, 48 h; Potency, µM (doses to about 46.2 µM), for inactives: top-dose activity change, negative = growth inhibition, hits mostly inhibitors; actives 12% (n = 420,000); further: potency means the concentration at half of the fitted maximal effect; nearly all actives have a fitted effect of over 55% in size
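Cell growth measured by CellTiter-Glo luminescence after a minimum 48 h, 37 C compound exposure with 20 nM CPT in Tdp1-knockout DT40 cells stably expressing hTDP1, seeded 400/well; qHTS titration format.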
TDP1 cell noCPT = qHTS for Inhibitors of human tyrosyl-DNA phosphodiesterase 1 (TDP1): qHTS in cells in absence of CPT; DT40 Tdp1-/- hTDP1 cells, no CPT, ATP luminescence, 48 h; Potency, µM (series often up to 46.2 µM), for inactives: at the highest dose activity change, negative = growth inhibition, hits mostly inhibitors; actives 15% (n = 420,000); AID 686978, 2013; further: potency means the concentration at half of the fitted maximal effect; nearly all actives have a fitted effect of over 55% in size
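Growth of hTDP1-complemented DT40 Tdp1-knockout cells is measured by ATP luminescence after at least 48 hr compound exposure at 37 °C, with DMSO substituting for the 20 nM CPT used in the parallel screen.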
IL1B secr inh = blocks inflammasome-driven IL-1 beta release; THP-1 LPS/ATP IL-1B secretion, AlphaLISA, 16 h; stronger effect = lower value; actives 4.7% (n = 360,000); activity change, % at 57.5 µM; in the data active means activity change below about -50%; inconclusive means mostly about -30% to -49%
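THP-1 cells pretreated 1 hr with compounds (up to 57.5 uM final), then stimulated with LPS (250 ng/mL final) plus ATP (1.25 mM final); secreted IL-1B measured by AlphaLISA after 16 hr, decreased signal indicating inhibition.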
HT1080-NT tox = kills 2HG-producing HT-1080-NT fibrosarcoma cells; HT-1080-NT fibrosarcoma viability, CellTiter-Glo ATP luminescence, 48 h; Potency, µM (series often up to 46.1 µM), inactives show at the top dose activity, negative = less viability, hits mostly cytotoxic; actives 1.6% (n = 360,000); AID 686970;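 further: NT is the 2HG producing partner of a matched IDH1 knockdown line; potency means the concentration at half of the fitted maximal effect; 0% = DMSO-treated cells and -100% = media-only wells without cells; nearly all actives have a fitted effect of over 55% in size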
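A 48-hour cytotoxicity screen used HT-1080-NT cells plated 2 hours before compound delivery. ATP-based CellTiter-Glo luminescence measured viability, normalized to DMSO and no-cell controls.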
An asterisk follows results filed as active; ? = inconclusive; . = not tested or not shown; ! = not active in a repeat; [ ] = remark or other dose. Unless noted, the call rests on the fitted dose curve; in most records, active means well fitted curve in the direction sought with a large enough effect; inconclusive means small, poorly fitted or top-dose-only effect, or another doubt; inactive means no such curve, though single readings can be large; an effect the other way counts as inactive or inconclusive. Unless noted, on the % scale 0 is the no-effect control and ±100 the full control effect.

SMILES	HT1080 IDH1KD tx	12-LOX inh	TDP1 cell CPT	TDP1 cell noCPT	IL1B secr inh	HT1080-NT tox
O=[N+]([O-])c1ccc(NCCOc2cccc3ccccc23)c2ncccc12	.	-0.3%	.	.	.	.
CCCCCOc1ccc(C)cc1CN(CCCl)CCCl	?	0.0%	16.4µM*	16.4µM*	.	-22.5%
C/C=C(\C)C(=O)N[C@@H](c1ccccc1)[C@@H](O)C(=O)O[C@H]1C[C@@]2(O)[C@@H](OC(=O)c3ccccc3)C3[C@](C)(C(=O)[C@H](OC(C)=O)C(=C1C)C2(C)C)[C@H](O)C[C@H]1OC[C@@]31OC(C)=O (some centres not stated)	0.0052µM*	36.6%	0.13µM*	0.164µM*	41.3	0.0461µM*
O=C(c1ccco1)c1cn(Cc2ccccc2Cl)c2ccccc12	?	12.3%	17.8µM*	?	-16.4	4.8%
O=[N+]([O-])c1ccc(N2CCCC2)cc1N/N=C1\CN2CCC1CC2	23.3%	-28.9%	?	20.6µM*	-15.6	14.4%
C=CC[C@@H](CC(=O)N[C@H](CO)Cc1ccccc1)C(=O)NCCOC(=O)[C@@H](CC=C)Cc1ccc(F)cc1	-3.6%	?	29.1µM*	?	21.2	-20.5%
COc1ccc(OC(=O)N(C)C[C@H]2OCc3cnnn3CCCC(=O)N([C@H](C)CO)C[C@@H]2C)cc1	4.7%	-8.2%	3.8%	-5.5%	11.8	1.7%
COc1cccc(C(c2nnnn2-c2ccc3c(c2)OCCO3)N2CCC(n3c(=O)[nH]c4ccccc43)CC2)c1OC (configuration not stated)	?	-1.1%	2.91µM*	2.31µM*	32.3	?
COC(=O)c1ccc(N2C(=O)CC(N3CCC(n4c(=O)[nH]c5ccccc54)CC3)C2=O)cc1 (configuration not stated)	-0.7%	0.0%	?	-24.9%	-1.6	-2.2%
O=C(NCC1=C(c2ccc3ccccc3c2)C[C@@H]2CC[C@H]1N2Cc1ccco1)c1ccncc1	-17.1%	-18.7%	?	?	-8.3	-4.8%
COc1ccc(CN2CCCC(C(=O)c3cccc(Cl)c3)C2)cc1 (configuration not stated)	-1.2%	-15.5%	?	?	-12.0	-0.6%
COc1ccc(CN2Cc3cnnn3-c3ccccc3C2C#N)cc1 (configuration not stated)	6.51µM*	?	1.84µM*	1.84µM*	-101.6*	8.2µM*
CN(C)C1(c2nnnn2-c2ccc(Cl)cc2)CCCCC1	-1.7%	-11.9%	-22.1%	?	33.4	-6.8%
CCNC(=S)NCCC1=c2ccccc2=N/C1=C\c1c(O)n(C)c(=O)n(C)c1=O	-0.9%	?	?	20.6µM*	0.0	-2.5%
CCC(C)C(=O)N[C@@H](c1ccccc1)[C@@H](O)C(=O)O[C@H]1C[C@@]2(O)[C@@H](OC(=O)c3ccccc3)C3[C@](C)(C(=O)[C@H](OC(C)=O)C(=C1C)C2(C)C)[C@@H](O)C[C@H]1OC[C@@]31OC(C)=O (some centres not stated)	?	5.6%	0.0291µM*	0.184µM*	16.9	0.184µM*
COc1ccc(-n2nnnc2C(c2cccc(OC)c2OC)N2CCC(n3c(=O)[nH]c4ccccc43)CC2)cc1 (configuration not stated)	?	2.2%	8.2µM*	5.17µM*	-22.3	?
CCCn1c(=O)n(C)c(=O)c2c(SCC(=O)NC34CC5CC(CC(C5)C3)C4)nc(CC(C)C)nc21	-0.1%	0.7%	14.6µM*	?	7.7	11.6%
CCOc1ccccc1NC(=O)c1cccn(Cc2ccccc2C)c1=O	.	-5.5%	-2.4%	0.7%	.	.
CC(=O)N1Cc2cnnn2-c2ccccc2C1C#N (configuration not stated)	12.4%	5.9%	-1.0%	4.4%	4.9	16.4%
O=C1NC[C@H](CCCCN2C[C@@H](Cc3ccccc3)N(CC3CCCCC3)C(=O)C2=O)N(CCC2CCCCC2)C1=O	-24.8%	?	18.4µM*	13µM*	-1.3	-19.6%
CCOC(=O)[C@]12Cc3ccccc3[C@H]1N(Cc1ccccc1)C(=O)c1cc(OC)ccc12	?	0.0%	?	18.4µM*	-13.3	?
c1cncc(C2=NOC3(CCN(C4COC4)CC3)C2)c1	.	2.8%[12.5 µM]	.	.	.	.
CCOc1ccc(C(C)(C)COCc2cccc(Oc3ccccc3)c2)cc1	.	17.7%	.	.	.	.
CCOC(=O)c1ccc(Oc2coc3cc(OC(=O)N(C)C)ccc3c2=O)cc1	.	-0.6%	.	.	.	.
COc1ccc2c(c1)c(C(=O)NC(C)C(C)C)c(C)n2C1CC1 (configuration not stated)	.	3.7%	.	.	.	.
SMILES	HT1080 IDH1KD tx	12-LOX inh	TDP1 cell CPT	TDP1 cell noCPT	IL1B secr inh	HT1080-NT tox
CCCCCCCCCc1ccc(OCCOCCO)cc1	.	.	2.99µM*	2.99µM*	.	.
O=C1NC[C@H](CCCCN2C[C@H](Cc3ccccc3)N(CC3CCCCC3)C(=O)C2=O)N(CCC2CCCCC2)C1=O	2.8%	?	?	?	-7.9	14.5%
N#CC1c2ccccc2-n2nncc2CN1Cc1cc(Cl)cc(Cl)c1 (configuration not stated)	6.51µM*	?	1.64µM*	1.84µM*	-102.2*	8.2µM*
O=C1CN=C(c2ccc(Cl)cc2)c2oc3ccccc3c2N1	-13.8%	0.0%	2.8%	0.4%	84.2	-15.1%
Clc1ccc(C(Cn2ccnc2)OCc2csc3c(Cl)cccc23)c(Cl)c1 (configuration not stated)	20.6µM*	-23.8%	23.1µM*	13µM*	-77.8*	?
COc1ccc(-c2ccc3n2Cc2cnnn2-c2ccccc2-3)cc1	-1.9%	-7.8%	?	?	-8.6	-6.3%
CCCCN1C(=O)/C(=C/C=C/c2ccco2)C(=O)NC1=S	12.2%	6.31µM*	-26.2%	-12.3%	-9.1	0.4%
Cc1c(Cl)ccc2sc(N3CCN(C(=O)CCS(=O)(=O)c4ccc(F)cc4)CC3)nc12	.	-18.6%	0.581µM*	0.461µM*	.	.
O=C1NC(=O)N(Cc2ccccc2)C(=O)/C1=C\c1ccco1	-14.4%	?	20.6µM*	13µM*	-6.1	-25.1%
N#Cc1ccc(C(=O)N2CCN(c3nc4ccc(F)cc4s3)CC2)cc1	.	-19.4%	2.31µM*	2.31µM*	.	.
COc1cccc(CN(C)C[C@@H]2OCc3ccccc3-c3c(n(C)c4ccccc34)C(=O)N([C@@H](C)CO)C[C@H]2C)c1	?	-3.7%	-22.0%	?	-26.6	?
CCCc1nn(C)c2c1C(c1ccncc1)C(C#N)=C(N)O2 (configuration not stated)	10.4%[9.24 µM]	0.0%	?	29.1µM*	-2.8	2.9%
C=CCN1C(=O)NC(=O)C(Cc2ccc(OC)c(OC)c2)C1=O (configuration not stated)	18.3%	-5.2%	-4.3%	-24.2%	-10.6	10.9%
O=C(NCC1CCOCC1)c1cnc(Nc2ccc(Cl)cc2Cl)nc1C(F)(F)F	.	-3.8%[57.4 µM]	.	.	.	.
